Source: PubChem (National Center for Advancing Translational Sciences (NCATS))
In the library only some 2.4% were active in any assay of this set; here they are far more common.
D2 ag-1: activates the human D2 dopamine receptor; P14416; HEK293 T-REx D2 cells, calcium flux agonist mode; activation, % at 2 µM; 340,000 compounds, 0.53% hits; AID 485358;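 active = activation over 3 SD above normal in the single-dose calcium agonist read, cut at about 30% in these data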; also: 0% is about no effect
Target sequence (P14416 whole entry, looked up): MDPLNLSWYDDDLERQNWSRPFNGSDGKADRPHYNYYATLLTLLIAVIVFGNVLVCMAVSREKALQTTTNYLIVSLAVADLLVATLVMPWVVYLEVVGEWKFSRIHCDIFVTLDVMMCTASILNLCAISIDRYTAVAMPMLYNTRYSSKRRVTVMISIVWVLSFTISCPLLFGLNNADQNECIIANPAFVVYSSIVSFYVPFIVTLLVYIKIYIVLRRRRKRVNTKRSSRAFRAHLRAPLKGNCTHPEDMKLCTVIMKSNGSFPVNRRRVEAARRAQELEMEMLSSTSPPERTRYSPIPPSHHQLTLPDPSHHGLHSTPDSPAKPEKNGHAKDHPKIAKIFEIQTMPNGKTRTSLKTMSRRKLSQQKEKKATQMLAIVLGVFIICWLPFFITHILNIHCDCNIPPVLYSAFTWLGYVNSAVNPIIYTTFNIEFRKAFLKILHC
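Tetracycline-induced HEK293 T-REx cells with force-coupled D2 receptor, plated overnight at 30 C, loaded with no-wash calcium dye. After a 10 s baseline, compound was pin-added and calcium flux read kinetically for 180 s; calcium rises flagged agonists.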
D2 PAM-1: potentiates the human D2 dopamine receptor allosterically. P14416. DiscoveRx D2 beta-arrestin cells, luminescence, 90 min; 100% = 57 uM dopamine signal. potentiation, % (concentration not given with the values). 360,000 compounds, 0.23% hits. AID 624464; in the data active = potentiation above about 50%; inconclusive = mostly about 30% to 49%
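D2 cells co-treated with compound plus 50 nM dopamine (EC20) for 90 min at 37 deg C to detect potentiation. Beta-arrestin recruitment was read as enzyme-fragment luminescence after 1 h at ambient temperature. Full response was set by 57 uM dopamine.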
D2 antagonist: antagonizes the human D2 dopamine receptor; HEK293 TREx D2 cells, calcium flux, dopamine EC80; AID 485344; 340,000 compounds, 2% hits; inhibition, % at 10 µM; in the data active = inhibition above about 30%; inactive = below that, where a call was filed; also: 0% is about no effect
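Calcium mobilization kinetics were recorded at 1 s intervals in tetracycline-induced HEK293 T-REx D2 cells, first for 180 s after compound addition and then 180 s after EC80 dopamine.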
D2 ag-2: activates the human D2 dopamine receptor. AID 624465. DiscoveRx PathHunter D2 beta-arrestin, luminescence, 90 min; 100% = 57 uM dopamine signal. P14416. activation, % (concentration not given with the values). 360,000 compounds, 0.084% hits; in the data active = activation above about 40%; inconclusive = between about 15% and that limit
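Agonist mode: compounds alone added to overnight-plated D2 PathHunter cells for 90 min at 37 C, with 57 uM final dopamine (EC100) defining full response. Beta-arrestin recruitment detected by chemiluminescent reagent, read after 1 h at ambient temperature.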
D2 PAM-2: positively modulates the human D2 dopamine receptor allosterically. P14416. HEK293 T-REx D2, calcium flux, EC20 dopamine potentiation. potentiation, % at 10 µM. 340,000 compounds, 0.34% hits;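 active = potentiation over 3 SD above the plate norm, cut at about 30% in these data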; also: 0% is about no effect
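Cells plated with tetracycline inducer and held overnight at 30 C; calcium dye loaded 30–90 min at room temperature; baseline taken, compound added and read 180 s; EC20 dopamine then added and read 180 s.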
Numbers without * were called inactive; ? = inconclusive; / = no result given; ! = not confirmed by another sample.

SMILES	D2 ag-1	D2 PAM-1	D2 antagonist	D2 ag-2	D2 PAM-2
O=C(COC(=O)c1ccc([N+](=O)[O-])o1)NC1CCCC1	/	14	/	8	/
CCCCOc1ccc(CN2CCCCC2)cc1	0	-17	52*	-3	-10
Cc1cccc(C)c1NC(=O)CCCSc1nc2ccccc2s1	-1	-21	-4	-3	8
CCc1cc(C(=O)NCC(c2ccco2)N2CCCCC2)sc1C (stereo not given)	0	-36	39*	-4	-31
CCN1/C(=C/c2ccc3cc(C)ccc3[n+]2CC)Sc2cc(C)ccc21	15	-1	35*	-5	6
CCc1nc2ccc(C(=O)Nc3ccc(OC)c(OC)c3)cn2c1N(C)Cc1nccs1	/	-5	/	4	/
Cc1ccc(-c2cc(C(=O)O)c3ccccc3n2)s1	0	-13	34*	-3	-8
CSc1nc2ccc(NC(=O)c3cccs3)cc2s1	/	-19	/	3	/
O=C(CN1CCc2ccccc2C1)Nc1ccc(Br)cc1	1	-40	58*	-1	-22
Cc1cccc(N2C(=O)c3cccc4c(N)ccc(c34)C2=O)c1	117*	2	7	4	3
COCc1cc(C)nc2sc3c(=O)n(-c4ccccc4C(F)(F)F)nnc3c12	/	/	/	/	4
CC1CCCN(Cc2c(O)ccc3c(=O)c(Oc4ccccc4Cl)c(C(F)(F)F)oc23)C1 (stereo not given)	0	/	/	/	6
O=C(CN1C(=O)CCC1=O)NCC12CC3CC(CC(C3)C1)C2	-2	-8	-9	-4	38*
CCOC(=O)c1c(C)oc2c1c(CN1CCN(C(=O)OCC)CC1)c(O)c1ccccc12	1	75*	5	?	-3
CN1C(C(=O)NCCc2cccs2)CC2Cn3c(nc4cc(Cl)c(Cl)cc43)C21 (stereo not given)	1	-17	48*	3	0
CC(C)N1CCc2c(sc(NC(=O)c3ccc(S(=O)(=O)N(C)C4CCCCC4)cc3)c2C(N)=O)C1	2	/	/	/	8
CCn1cc(CN2CCC(C(=O)Nc3ccc(Oc4cccnc4)cc3)CC2)c(C)n1	0	-25	-6	-6	-9
NS(=O)(=O)c1ccc(CCNC(=O)CNC(=O)c2ccc(Br)o2)cc1	0	-5	66*	-3	-25
CCOc1ccccc1NC(=O)CCCc1nc(-c2ccccc2Cl)no1	0	/	/	/	-3
Cc1nc2c3ccccc3nc(NNC(=O)CCC(=O)N3CCN(c4ccccc4)CC3)n2n1	31*!	-3	27	3	1
Cc1c(C(=O)Nc2ccc3c(c2)OCCO3)sc2nc(-c3ccccc3)cn12	-1	-7	73*	3	-4
CCCCOC(=O)c1ccc(OC(=O)c2cccnc2)cc1	0	4	31*	-2	2
CSc1nsc(SCC(=O)Nc2ccc(OC(C)=O)cc2)n1	-1	0	-2	-2	-3
CC(=O)N1CCOc2ccc(S(=O)(=O)N3CCC(C(=O)Nc4cc(C)cc(C)c4)CC3)cc21	-1	-23	52*	-2	-12
CCC(CC)COC(=O)C1=C(C)NC(=O)NC1c1ccc2c(c1)OCO2 (stereo not given)	0	2	3	3	-3
SMILES	D2 ag-1	D2 PAM-1	D2 antagonist	D2 ag-2	D2 PAM-2
Cc1cccc(/C(N)=N/OC(=O)N2c3ccccc3Sc3ccccc32)c1	0	51*	-18	?	7
N/C(=N\OC(=O)c1ccc(Cl)cc1Cl)c1ccccc1	-1	?	15	?	-1
CN1CCCCC1CCN1c2ccccc2Sc2ccc(S(C)=O)cc21 (stereo not given)	1	-10	96*	-3	-28
Cc1onc(C(=O)Nc2cccnc2Cl)c1[N+](=O)[O-]	0	2	6	4	2
O=C(NCCc1ccccc1)C1CC(=O)N(C2CCCC2)C1 (stereo not given)	0	-7	4	5	-3
Cc1ccc2c(c1)c1c(c(=O)n(-c3ccccc3C)c(=O)n1CC(=O)N1CCCC1)n2C	1	/	/	/	-2
CC(C)N(C(=O)N1CCN(c2ccnc3cc(Cl)ccc23)CC1)C(C)C	-1	12	31*	3	-8
COc1cc(OC)c(C(=O)NC23CC4CC(CC(C4)C2)C3)cc1OC	1	65*	-3	-2	-2
O=[N+]([O-])c1nn(-c2ccc3c(c2)OCCO3)n(O)c1=NCc1ccccc1Cl	0	54*	24	12	-2
O=C(CN1CCN(c2cccc(Cl)n2)CC1)N1CC(O)CO1 (stereo not given)	0	-8	3	0	-3
CN1OC[C@@H]2CN(Cc3ccc(Cl)cc3)[C@H](c3ccc(-n4ccnc4)cc3)C[C@@H]21	/	-13	/	-7	/
CCOC(=O)c1ccc(N2C(=O)CC(NC3CCN(C(=O)c4ccc(F)cc4)CC3)C2=O)cc1 (stereo not given)	0	-13	-6	-2	1
CCOC(=O)N1CCC(Nc2c(NCCN3CCN(Cc4ccccc4)CC3)c(=O)c2=O)CC1	0	-19	23	0	-15
COc1ccc(C(=O)Nc2c3c(nn2C(C)(C)C)CS(=O)(=O)C3)cc1OC	0	-6	35*	-4	14
CCOC(=O)C1CCN(S(=O)(=O)c2cnc[nH]2)CC1	0	-24	35*	-4	4
Cc1occc1C(=O)NNC(=O)c1nn(C)c(=O)c2ccccc12	0	0	-13	-2	31*
O=c1c2c3c(sc2nc2n1CCCCC2)CCCCC3	0	/	57*	/	8
CCCN1CC23C=CC(O2)C(C(=O)O)C3C1=O (stereo not given)	1	-2	48*	-2	6
Cc1nonc1OCCN1CCN(c2ccccc2[N+](=O)[O-])CC1	16	-16	53*	2	-40
CCCCn1c(=O)[nH]c2nc3cc(N)ccc3nc2c1=O	61*	22	-24	-3	-9
